# Screens: PubChem BioAssay, several laboratories
# Only some compounds are listed: those with a hit (about 3.3% of all), similar ones and a draw of the others.
# Anthrax LF inh2: blocks Bacillus anthracis lethal factor protease; 360,000 compounds, 0.12% hits; multiplex microsphere protease cleavage assay, LF; P15917; AID 588501; inhibition, % at 10 µM; further: plate controls were buffer without enzyme for full effect and enzyme alone for no effect
# Target sequence (P15917 whole entry, looked up): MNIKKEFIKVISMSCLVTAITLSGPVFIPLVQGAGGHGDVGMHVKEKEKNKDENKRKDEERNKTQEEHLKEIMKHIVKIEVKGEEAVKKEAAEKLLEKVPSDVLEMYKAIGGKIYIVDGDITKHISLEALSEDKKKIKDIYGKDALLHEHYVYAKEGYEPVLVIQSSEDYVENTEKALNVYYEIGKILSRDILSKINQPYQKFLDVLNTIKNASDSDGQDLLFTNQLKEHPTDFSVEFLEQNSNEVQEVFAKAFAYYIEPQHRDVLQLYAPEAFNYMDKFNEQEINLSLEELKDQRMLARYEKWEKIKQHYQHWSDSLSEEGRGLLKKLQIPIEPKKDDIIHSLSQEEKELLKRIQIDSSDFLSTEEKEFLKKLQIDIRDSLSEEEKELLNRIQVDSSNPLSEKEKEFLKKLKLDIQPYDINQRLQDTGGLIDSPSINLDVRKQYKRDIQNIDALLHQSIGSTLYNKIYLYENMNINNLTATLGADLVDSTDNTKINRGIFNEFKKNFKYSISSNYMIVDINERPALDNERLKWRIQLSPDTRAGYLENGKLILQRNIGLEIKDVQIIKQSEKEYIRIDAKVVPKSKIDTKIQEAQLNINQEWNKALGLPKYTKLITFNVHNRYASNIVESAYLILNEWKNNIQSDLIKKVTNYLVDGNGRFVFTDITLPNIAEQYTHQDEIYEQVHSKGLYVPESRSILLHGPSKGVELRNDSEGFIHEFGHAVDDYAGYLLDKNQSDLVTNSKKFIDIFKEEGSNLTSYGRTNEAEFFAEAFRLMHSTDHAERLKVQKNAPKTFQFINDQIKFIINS
# MazEF act: increases E. coli MazEF RNase cleavage of RNA; P0AE70; FAM/BHQ RNA-DNA oligo cleavage fluorescence, 5 h; activation, % at 20 µM; 350,000 compounds, 0.32% hits; AID 504720; in the data active means activation above about 50%
# BoNT F protease: BoNT F light chain protease inhibition | 360,000 compounds, 0.22% hits | Multiplex microsphere protease cleavage assay, flow cytometry | AID 588497 | inhibition, % at 10 µM; in the data active means inhibition above about 35%, passing the limit was not always enough; inconclusive means no clear call, values can overlap the other calls; further: plate controls were buffer without enzyme for full effect and enzyme alone for no effect
# SSB-PriA inh: inhibitors of Klebsiella pneumoniae PriA binding to SSB C-terminal tail; AlphaScreen SSBct-PriA binding, biotinylated peptide; inhibition, % at 33 µM; 430,000 compounds, 0.6% hits; in the data active means inhibition mostly above about 37%, no sharp cut-off; inactive means mostly below about 20%;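 further: plate controls were negative control peptide for no effect and reference peptide for full effect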
# BoNT-A LC inh2: blocks Botulinum neurotoxin A light chain protease; multiplex microsphere protease substrate cleavage, flow cytometry; inhibition, % at 10 µM; 360,000 compounds, 0.17% hits; AID 588499; further: plate controls were buffer without enzyme for full effect and enzyme alone for no effect
# Autofluor counter: counter-screen for toxin protease inhibitors: compound fluorescence | fluorescence intensity (no concentration beside the values) | compound autofluorescence counterscreen, microsphere flow cytometry; hits give high values | 360,000 compounds, 3.1% hits; in the data active means fluorescence intensity above about 16000; inconclusive means no clear call, values can overlap the other calls
# Numbers without * were called inactive; u = inconclusive; x = no result shown; + = active, no number; ! = not confirmed by another sample. Unless noted, no stated cut-off is given here; in the data, active means inhibition above about 30%; inconclusive means no clear call, values can overlap the other calls; inactive means below that.
SMILES,Anthrax LF inh2,MazEF act,BoNT F protease,SSB-PriA inh,BoNT-A LC inh2,Autofluor counter
Cc1cc(Cl)cc2sc(N(C[C@H]3CCCO3)C(=O)c3ccc(N4C(=O)CCC4=O)cc3)nc12,x,x,x,-4.0,x,x
Cc1ccc2nc(C3CCN(CC(=O)N4CCCCCC4)CC3)[nH]c2c1,4.1,-12.7,-0.3,-18.4,0.4,23345*
Cc1ccc(S(=O)(=O)Nc2ccc3nc(C)sc3c2)cc1,-5.5,1.1,2.2,-8.8,0.7,2802
CC1(C)Cc2c(sc3nc(-c4cccs4)n(N)c(=O)c23)CO1,0.0,7.6,6.5,-25.5,u,21380*
COc1ccc2c(c1OC)C(=O)N(c1cc(C)[nH]n1)C2=O,x,x,x,-16.0,x,x
CCCOC(=O)c1cc(-c2ccc(/C=C3/C(=O)N(C)C(=O)C(C#N)=C3C)o2)ccc1Cl,-0.4,7.8,-1.8,23.5,-2.1,22120*
Cc1ccc2sc(NC(=O)CSc3nc(C)cc(C)c3C#N)nc2c1,-1.2,-2.0,2.8,-5.8,u,22663*
O=C(c1cc(-c2ccc(Cl)c(Cl)c2)on1)N1CCOCC1,-0.4,4.0,0.5,2.4,0.2,6176
COc1ccc(N2CCN(CCCNC(=O)C(=O)c3c[nH]c4ccccc34)CC2)cc1,-2.4,3.9,-9.5,48.4*,-1.3,5466
C[C@H]1Cc2ccccc2N1C(=O)c1c[nH]c(=O)n(Cc2ccc3c(c2)OCO3)c1=O,x,x,x,-23.0,x,x
COc1cnc(-c2ccccn2)nc1Oc1c(C)cccc1C,-5.7,-2.1,0.6,48.7*,-2.2,4461
COc1ccc(CNC(=O)CSc2nnc(C)s2)cc1,0.4,6.3,3.2,-6.7,u,19126*
Cc1ccc(C(C)NC(=O)c2ccco2)cc1C (configuration not stated),-0.8,-2.9,-5.6,-3.6,-2.2,21456*
O=C1OCCC1Sc1nnc(-c2cccc(Br)c2)o1 (configuration not stated),-3.4,0.1,0.2,-32.2,1.5,20056*
O=C(Nc1ccc2c(c1)OCCO2)c1cc(N2CCCC2)ncn1,x,x,x,11.0,x,x
COc1cc(C(=O)NCCn2ncc3c(=O)n(Cc4ccccc4F)cnc32)cc(OC)c1OC,x,x,x,-3.0,x,x
CN(C)c1ccc(/C=C/[N+](=O)[O-])cc1,22.5,-14.3,48.1*,8.0,50.2*,5524
COc1cc(C(=O)Nc2nc(-c3ccc(Br)s3)cs2)cc(OC)c1OC,x,x,x,-5.0,x,x
CN1CCN(/C=N/C2=C(C#N)C(c3ccccc3)C3=C(CC(C)(C)CC3=O)O2)CC1 (configuration not stated),-2.4,-2.1,-4.3,x,-1.4,22390*
CS(=O)(=O)c1ccc(CC(=O)Nc2sc3c(c2C(N)=O)CCCC3)cc1,x,x,x,-6.0,x,x
O=C(c1ccc(F)cc1)N(CCCn1ccnc1)c1nc2c(F)cccc2s1,x,x,x,18.0,x,x
c1ccc(Nc2ccc(Nc3ccccc3)cc2)cc1,-5.0,-14.4,-19.4,28.5,-1.5,5610
CCOC(=O)c1nn(-c2ccccc2)c(=O)cc1N1CCN(c2ccc(F)c(Cl)c2)CC1,x,x,x,-15.0,x,x
COc1cc(C)c(CN2CCN(c3ccccc3)CC2)cc1C,-2.3,-19.0,-9.4,-5.5,-3.5,17583*
COc1ccc(Nc2cccccc2=O)cc1,-10.8,1.7,-16.2,-13.4,-0.9,6217
SMILES,Anthrax LF inh2,MazEF act,BoNT F protease,SSB-PriA inh,BoNT-A LC inh2,Autofluor counter
CCOC(=O)Cc1csc(NC(=O)[C@H]2CCCN(c3ccc(-n4cncn4)nn3)C2)n1,x,x,x,-4.0,x,x
COC(=O)c1ccc(NC2c3ncccc3C(=O)N2Cc2cccs2)cc1 (configuration not stated),-2.3,3.7,-3.8,-2.9,-0.2,1971
CCC(=O)N(Cc1ccc(C)cc1)Cc1cc2cc3c(cc2[nH]c1=O)OCO3,-3.0,-22.0,-2.3,-7.1,-1.7,23631*
Cc1cccc(C)c1NC(=O)CSc1nnc(-c2ccco2)n1N,0.4,-1.4,0.2,-12.8,1.2,21789*
COc1ccc2nc(NCCN3CCOCC3)sc2c1,x,x,x,13.0,x,x
C=CCn1c(SCC(=O)Nc2cccc(OC)c2)nc2scc(-c3ccc(F)cc3)c2c1=O,x,x,x,-5.0,x,x
Nc1c(C(=O)OCC2CCCO2)c2nc3ccccc3nc2n1Cc1cccs1 (configuration not stated),-0.8,2.6,-2.4,-8.0,4.2,2391
CN(Cc1ccc(C(C)(C)C)cc1)C(=O)C1CCN(C(=O)Nc2ccccc2)CC1,-4.0,-3.4,-4.2,9.3,-2.1,u
COc1cc(=O)n(-c2ccccc2)cc1C(=O)N1CCC(n2ccnn2)CC1,x,x,x,-9.0,x,x
CC(=O)N1CCN(c2ccnc3c2c(=O)n(Cc2ccccc2Cl)c(=O)n3C)CC1,x,x,x,-5.0,x,x
Cc1ccc(NC(=O)CCn2c(=O)[nH]c3ccsc3c2=O)cc1,x,-1.3,x,0.5,x,x
CCCC(=O)Nc1ccc2oc(-c3ccc(OC)c(Br)c3)nc2c1,-5.7,-1.9,3.3,-6.1,2.9,21634*
O=C(NCCC1=CCCCC1)C1CCN(S(=O)(=O)N2CCCC2)CC1,2.9,10.4,-0.6,-12.1,-0.1,4005
CCOc1ccc(N/C=C/C(=O)c2ccc3ccccc3c2)c([N+](=O)[O-])c1,-1.5,10.8,-0.1,x,0.2,16459*
COc1ccc(Nc2nc3ccc(OC)cc3s2)cc1,1.9,5.3,-2.4,38.0*!,-0.9,4099
O=C(C[n+]1cc(Br)cc2ccccc21)c1ccc(Br)cc1,45.3*,14.9,-1.2,6.8,120.0*,6312
O=S(=O)(NCCCn1ccnc1)c1cccc2cnccc12,x,x,x,41.0*,x,x
Nc1ccc2c(c1)oc1ccccc12,0.3,1.7,0.9,3.5,0.9,22331*
CCN(CC)C(=O)CSc1nc(N)c(C#N)c(-c2cccs2)c1C#N,-1.8,-5.6,-0.7,-16.7,u,21936*
NC(=S)N/N=C(\c1ccccc1)c1ccccn1,x,x,x,+,x,x
C=CCn1c(Cc2c(C)[nH]c3ccccc23)nnc1SCC(=O)NCc1ccc(F)cc1,0.6,5.2,-25.8,7.3,-1.9,5505
COc1cc(-c2nc3cnccc3n2C)cc(OC)c1OC,-1.5,0.4,u,-9.8,-1.5,4496
COc1ccc(N=Nc2cc(C)ccc2O)cc1,1.1,5.8,0.8,76.7*,-0.2,5347
COC(=O)CSc1ccc2nnc(-c3ccncc3)n2n1,x,x,x,-5.0,x,x
CCCCSc1nnc(CSc2ncccn2)n1-c1cccc(C(F)(F)F)c1,x,x,x,1.0,x,x
Cc1cccc(NC(=O)c2cccc(N3C(=O)C4C5CCC(C5)C4C3=O)c2)c1C (configuration not stated),-9.4,6.7,7.6,-26.5,u,18603*
CC(=O)Nc1ccc(S(=O)(=O)NC2(C(F)(F)F)NC(=O)N(C3CCCCC3)C2=O)cc1 (configuration not stated),-4.7,3.0,-0.5,-8.3,u,23390*
